S-ASM inh: blocks human secretory acid sphingomyelinase; P17405; placental ASM, HMU-PC fluorogenic substrate, 60 min; Potency, µM (highest dose often 57.5 µM), for the others: top-dose activity change, negative = inhibition, hits mostly inhibitors; 340,000 compounds, 0.006% hits; note: potency is the fitted concentration of half-maximal effect
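Fluorescence read-out (Ex 386 nm, Em 447 nm) after stopping the reaction at pH 10. Enzyme: ASM from human placenta; substrate HMU-PC0, 9 uM final; 60 min, 37 °C. Compound preincubation 10 min, ambient temperature.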
Vif-A3F inh: Vif-A3F binding inhibition; HeLa A3F-eYFP + Vif (tagged APOBEC3F with the HIV-1 protein that degrades it), YFP fluorescence increase; Potency, µM (doses to about 46.1 µM), for the others: at the highest dose activity, negative = active; 390,000 compounds, 0.2% hits; note: potency is the fitted concentration of half-maximal effect; % of control where 0% means no effect; nearly all actives have a fitted effect of over 65% in size
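Fluorescence increase (Ex 488/Em 500-530) after overnight compound treatment at 37 deg C flags inhibition of Vif-driven A3F-eYFP loss in stable HeLa A3F-eYFP/Vif cells seeded overnight beforehand.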
TSG101-PTAP inh: blocks PTAP/TSG101 interaction to inhibit HIV-1 budding. Potency, µM (titrated, usually from 115 µM), inactives show at the highest dose activity change, negative = inhibition, actives largely listed as inhibitors. Fluorescence polarization, FITC-PTAP peptide / Tsg101 binding. AID 493005. 340,000 tested, under 10 active; active = well fitted inhibition curve with a large enough effect in the main read-out, with a control signal flat, not every such curve was filed as active; inconclusive = small, poorly fitted or top-dose-only effect, or effect the other way, or a change in a side signal; inactive = no such curve, though single readings can be large or run the other way; note: potency is the fitted concentration of half-maximal effect; % of control where 0% means no effect
Target sequence (Q99816 whole entry, looked up): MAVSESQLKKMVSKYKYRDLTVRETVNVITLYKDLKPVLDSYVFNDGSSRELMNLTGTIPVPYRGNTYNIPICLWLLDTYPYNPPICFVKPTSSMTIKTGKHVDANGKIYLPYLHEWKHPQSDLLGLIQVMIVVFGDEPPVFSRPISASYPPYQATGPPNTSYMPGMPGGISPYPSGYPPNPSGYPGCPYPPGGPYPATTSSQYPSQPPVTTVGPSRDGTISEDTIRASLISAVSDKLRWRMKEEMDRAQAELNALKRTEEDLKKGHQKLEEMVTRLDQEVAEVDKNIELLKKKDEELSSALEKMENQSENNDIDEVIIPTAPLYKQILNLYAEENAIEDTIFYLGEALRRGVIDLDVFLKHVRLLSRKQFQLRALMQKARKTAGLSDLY
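Fluorescence polarization binding of Tsg101 binding domain (10 uM final) to FITC-labeled PTAP peptide (50 nM final) in HEPES pH 7.5 buffer with NaCl, Tween 20, EDTA, TCEP. Compounds added before peptide; binding 20 min at RT.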
Vif-APOBEC3G blk: Vif-A3G binding inhibition; HeLa A3G-eYFP + Vif (tagged APOBEC3G with the HIV-1 protein that degrades it), YFP fluorescence, overnight; AID 602310; 410,000 compounds, 0.076% hits; Q9HC16; Potency, µM (doses to about 46.1 µM), for inactives: at the highest dose activity, negative = active, most hits filed as inhibitors; note: potency is the fitted concentration of half-maximal effect; % is set by controls: 0 for no effect and ±100 for the full control effect; nearly all actives have a fitted effect of over 60% in size
Target sequence (Q9HC16 whole entry, looked up): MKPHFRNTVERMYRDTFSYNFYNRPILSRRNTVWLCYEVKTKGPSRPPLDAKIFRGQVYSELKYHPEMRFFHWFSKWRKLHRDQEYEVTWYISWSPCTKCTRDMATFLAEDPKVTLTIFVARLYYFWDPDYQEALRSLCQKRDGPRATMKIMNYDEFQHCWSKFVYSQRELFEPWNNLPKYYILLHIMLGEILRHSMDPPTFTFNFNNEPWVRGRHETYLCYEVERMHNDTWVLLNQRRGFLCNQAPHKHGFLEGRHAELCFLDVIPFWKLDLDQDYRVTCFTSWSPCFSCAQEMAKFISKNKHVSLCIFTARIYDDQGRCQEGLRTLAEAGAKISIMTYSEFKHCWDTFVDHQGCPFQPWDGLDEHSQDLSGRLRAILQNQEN
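HeLa cells stably expressing Vif and C-terminally eYFP-tagged A3G, seeded overnight at 37 deg C, then exposed to compound by pintool overnight at 37 deg C. Rise in yellow fluorescence (Ex 488/Em 500-530, Acumen) marks blocked Vif-driven A3G degradation.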
ALOX12 inh: inhibitors of human 12S-lipoxygenase ALOX12; Potency, µM (doses to about 108 µM), without a hit: at the top dose activity change, negative = inhibition, actives largely listed as inhibitors; 580,000 compounds, 1.1% hits; purified 12hLO, xylenol orange hydroperoxide absorbance; AID 1671190; P18054; note: potency is the fitted concentration of half-maximal effect; % is set by controls: 0 for no effect and ±100 for the full control effect
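Purified human 12hLO (150 nM final) in 25 mM Hepes, 0.01% Triton X-100, pH 7.0 was preincubated 15 min at room temperature with compound. Then 40 uM arachidonic acid was added, 30 min. Hydroperoxide was read by Fe-XO absorbance ratio 573/405 nm.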
pAkt inh: Akt phosphorylation inhibition | Neuro2A IGF-stimulated pAkt S473 HTRF, 20 min; stronger effect = lower value | activity change, % for hits at 50 µM | 360,000 compounds, 0.32% hits | AID 651550; in the data active = activity change below about -80%; inconclusive = mostly about -51% to -80%; note: % is set by controls: 0 for no effect and ±100 for the full control effect
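Neuro2A cells (4,500/well, DMEM with 0.5% FBS) were treated with compound at a single 50 µM final concentration, stimulated with 6 nM IGF for 20 min at 37 °C, and lysed. Phospho-Akt Ser473 was read by HTRF as 665/615 ratio ×10^4.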
* hit, by the source's call; i = inactive; ? = inconclusive; . = no result shown; ! = not confirmed by another sample; [ ] = another dose, or the depositor's remark. The list is not random: actives were taken first. Their share in the collection is about 1.4%. Unless noted, calls come from the whole dose curve; as a rule, active = well fitted curve in the direction sought with a large enough effect; inconclusive = small, poorly fitted or top-dose-only effect, or another doubt; inactive = no such curve, though single readings can be large; an effect the other way counts as inactive or inconclusive.

SMILES | S-ASM inh | Vif-A3F inh | TSG101-PTAP inh | Vif-APOBEC3G blk | ALOX12 inh | pAkt inh
CCCNC(=O)c1ccc2c(=O)n3c(-c4ccc(C)cc4)csc3nc2c1 | i | -17% | 2% | -4% | 11µM* | i
COc1ccc(CN(C(=O)c2cc(Cl)cc(Cl)c2)C2CC2)c(OC)c1 | . | . | . | . | 3% | .
Cc1ccc(C(=O)OCc2cc(=O)oc3c(C)c(C)ccc23)s1 | . | . | . | . | -7% | .
COc1ccc(/C=C(\C#N)c2nc3ccccc3[nH]2)cc1O | 1% | -24% | -1% | -19% | 0% | i
COc1ccc2c(c1)CCc1c-2n[nH]c1C(=O)O | 0% | 6% | -4% | -1% | ? | -111%*
COc1cc(C(=O)NCC2COc3ccccc3O2)cc(OC)c1OC (stereo not drawn) | . | . | . | . | 3% | .
Cc1ccccc1NC(=O)c1cc(-c2ccco2)nc2ccccc12 | 92% | 1% | -2% | -9% | ? | i
COCCNC[C@@H]1C=C(C)[C@H](Cc2nnc(-c3ccc(OC)cc3)o2)C[C@H]1C(C)C | . | . | . | . | 23%[176 µM] | .
NCc1ccc2cc[nH]c2c1 | . | . | . | . | -22% | .
Cc1ccc(-c2cc(C(=O)NC3CC3)c3ccccc3n2)o1 | . | . | . | . | 13µM* | .
CN(CC(=O)Nc1ccc(F)c(F)c1F)C(=O)CCc1nc2sc3c(c2c(=O)[nH]1)CCCC3 | 14% | -17% | -5% | -1% | 18µM* | i
NC(=O)CC12CC3CC(C1)CC(CC(N)=O)(C3)C2 | 1% | -3% | -4% | -1% | 9% | -82%*
Cc1cc(C)c(NC(=O)c2ccc3c(c2)CCC3)c(C)c1 | . | . | . | . | 0% | .
N#Cc1ccc(C(=O)Nc2ccc(Cl)c(-c3nc4ncccc4o3)c2)c(F)c1 | . | . | . | . | -57% | .
Cc1ccc(S(=O)(=O)NCC(CCC(=O)O)C(F)(F)F)cc1 (stereo not drawn) | . | . | . | . | -10% | .
O=C(Nc1ccc(-c2ccc(Cl)cc2)cc1)c1ccncc1 | . | . | . | . | 7.1µM* | .
Cc1ccc(NC(=O)N2CCN(C/C=C/c3ccccc3)CC2)cc1 | 1% | 0% | 0% | 1% | 0% | i
Cc1ccc(NC(=O)/C=C/c2ccc([N+](=O)[O-])s2)cc1 | -3% | 7.9µM* | -1% | 3.2µM* | 4% | i
COC(=O)c1cnn(-c2ccc(C(=O)Nc3ccc(F)c(F)c3)cc2)c1N | . | . | . | . | -3% | .
C=C(C)CC1Nc2ccccc2NC1CC(=C)C (stereo not drawn) | 4% | -10% | -5% | -9% | 28µM* | i
CC(=O)Nc1cccc(-c2nc3cc(C)ccc3o2)c1C | . | . | . | . | -8% | .
COCCN(CCOC)Cc1cc(=O)oc2cc(C)c(Cl)cc12 | . | . | . | -2% | 45µM* | i
O=C1OCC2(CCN(Cc3c[nH]c4ccccc34)C2)N1Cc1ccccc1 (stereo not drawn) | . | . | . | . | 50µM* | .
COc1ccc(NC(=O)c2cccc3ccccc23)cc1 | 1% | 0% | 1% | 11µM* | -9% | i
OC[C@@H]1O[C@H](CNCc2ccc(F)cc2)[C@H](N2CCCC2)[C@@H]1O | . | . | . | . | -3%[176 µM] | .
SMILES | S-ASM inh | Vif-A3F inh | TSG101-PTAP inh | Vif-APOBEC3G blk | ALOX12 inh | pAkt inh
CCCc1cc2c(O)ccc(O)c2c(=O)o1 | . | . | . | . | 35µM* | .
Cc1ccc(Nc2nc(NCC3CC3)nc3ccsc23)c(C)c1 | . | . | . | ? | 40µM* | i
O=C1Nc2ccccc2N(O)N1c1ccc(Cl)cc1 | -2% | -7% | -3% | 4% | -6% | i
COc1cccc(-c2cc(C(=O)NCCc3cccs3)[nH]n2)c1 | . | . | . | . | -3% | .
CCN1CCC(O)(/C=C/c2ccc(C(C)C)cc2)C(C(=O)/C=C/c2ccc(C(C)C)cc2)C1 (stereo not drawn) | ? | 10% | -2% | ? | 1.8µM* | i
CC1=CC(C)(C)Nc2ccc(OC(=O)c3ccco3)cc21 | -2% | ? | -6% | 11µM* | ? | i
O=S(=O)(O)c1cc(O)c2ccc(Nc3ccccc3)cc2c1 | 249% | -1% | -13% | 1% | 18µM* | i
CCOc1cc(N(CC)CC)ccc1/C=C(/C#N)c1nc2ccccc2[nH]1 | ? | 3.5µM* | ? | ? | 2% | i
COC(=O)C1=C(C)N=C2SC(C#N)=C(N)N2C1c1cccc(OC)c1 (stereo not drawn) | 2% | 1% | -5% | -12% | 0% | -115%*
CCOC(=O)c1[nH]c(C)c(C(=O)OC)c1C | -3% | 3% | -1% | -1% | 210% | i
COc1ccc2nc(C#N)ccc2c1 | . | . | . | . | 25% | .
O=C(c1c(O)cc(O)cc1O)C1c2c(cc(O)c3c2O[C@H](c2ccc(O)cc2)[C@@H](O)C3)OC1c1ccc(O)cc1 (stereo partly drawn) | -26% | 4% | -2% | -4% | 25µM* | i
O=S(=O)(c1cc(O)ccc1O)c1cccc2c(S(=O)(=O)c3cc(O)ccc3O)cccc12 | ? | -3% | -5% | -15% | 32µM* | i
Cc1n[nH]c(C)c1NC(=O)CN1CCN(S(=O)(=O)c2ccc(C(F)(F)F)cc2)CC1 | -11% | 6% | -4% | -1% | -69% | i
Cc1ccccc1COc1ccc(C=O)cc1 | . | . | . | . | -18% | .
CCOc1cc2c(cc1CNC(=O)c1cc(S(N)(=O)=O)ccc1Br)OC(C)C2 (stereo not drawn) | . | . | . | . | 4% | .
C=CCN(CC(F)(F)F)C(=O)c1ccc(NC(=O)NC(C)C)cc1 | . | . | . | . | 45% | .
CCn1c(CCCOc2ccc(Cl)cc2C)n[nH]c1=S | . | . | . | . | 18µM* | .
CCn1c(CN(c2ccc(C)cc2)S(C)(=O)=O)nnc1SCC(=O)c1ccccc1 | . | . | . | . | 25% | .
CCc1nnc(NS(=O)(=O)c2ccc(NC(=S)NC(=O)c3ccncc3)cc2)s1 | -1% | 0% | 0% | 0% | ? | i
Cn1c(=O)c2c(nc(NCCN)n2Cc2ccc(Br)cc2)n(C)c1=O | . | . | . | . | -19% | .
Nc1nccnc1C(=O)NCCNc1ncccc1C(F)(F)F | . | . | . | . | 14% | .
CCOC(=O)Cc1csc(NC(=O)c2nc(C)n(-c3ccc(Cl)cc3)n2)n1 | . | . | . | . | 40% | .
CCOC(=O)/C(C)=C1\NC(C)(C)Cc2ccccc21 | -3% | -7% | -7% | -1% | 16µM* | i
NS(=O)(=O)c1ccc(NC(=S)Nc2ccc(S(=O)(=O)Nc3nccs3)cc2)cc1 | . | . | . | 1% | -24% | i
c1ccc(C2=NN(c3ccccc3)CC2)cc1 | i | 13% | -9% | 1% | 11% | i
CC(NC(=O)C1CCN(c2cc(C(F)(F)F)ncn2)CC1)c1ccccc1 (stereo not drawn) | . | . | . | . | 45µM* | .
